# Assay results taken from PubChem BioAssay (EPA / NIEHS).
# Active and inactive are the calls of the source. Rule for the calls: active = hit-call score of the fitted dose curve at least 0.9, where 1 is the maximum; inactive = score below 0.9.
# Legend:
# [1] = ATG_CRE_CIS: Attagene CIS-FACTORIAL HepG2 Assay for human cAMP Responsive Element (CRE) binding protein 3 (AID 2282926); conditions: HepG2 CRE cis-reporter, Attagene multiplexed mRNA; actives raise or lower the signal
# Outline: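 Transfected HepG2 were treated for 24 hours, then RNA was extracted and reporter cDNA amplified with sequence-specific primers. Labelled fragments were separated by capillary electrophoresis, and the CRE signal was fitted bidirectionally with DMSO as baseline.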
# [2] = target: CCAAT/enhancer-binding protein beta (Homo sapiens) (UniProt P17676); assay: ATG_C_EBP_CIS: Attagene CIS-FACTORIAL HepG2 Assay for human CCAAT/Enhancer Binding Protein (C/EBP) beta (AID 2282927); conditions: HepG2 Attagene cis-factorial transcription factor reporter; actives raise or lower the signal
# Sequence of CCAAT/enhancer-binding protein beta (Homo sapiens) (P17676 whole entry, looked up): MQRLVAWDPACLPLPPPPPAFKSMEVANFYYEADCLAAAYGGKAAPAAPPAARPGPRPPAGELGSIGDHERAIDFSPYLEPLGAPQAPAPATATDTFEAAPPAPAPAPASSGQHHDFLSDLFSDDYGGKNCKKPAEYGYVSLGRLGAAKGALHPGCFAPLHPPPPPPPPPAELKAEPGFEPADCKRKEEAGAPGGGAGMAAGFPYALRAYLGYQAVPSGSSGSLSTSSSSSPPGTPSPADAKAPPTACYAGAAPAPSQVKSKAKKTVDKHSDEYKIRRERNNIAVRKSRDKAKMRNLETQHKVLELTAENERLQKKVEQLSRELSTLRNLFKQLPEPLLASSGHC
# Outline: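 HepG2 transiently transfected with multiplexed reporter units under cis-regulatory promoters reporting endogenous C/EBPb activity. After 24 h exposure, reporter mRNA assayed by RT-PCR, fluorescent labelling, HpaI digestion and capillary electrophoresis; bidirectional fitting versus DMSO.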
# [3] = ATG_CMV_CIS: Attagene CIS-FACTORIAL HepG2 Assay for human CMV (Internal Marker) (AID 2282928); conditions: HepG2 CMV promoter reporter, transcription factor profiling; actives raise or lower the signal;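 note: endpoint acts as a background internal control marker rather than a target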
# Outline: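 After transient transfection of HepG2 with reporter transcription units driven by cis-regulatory promoters, cells receive test chemical for 24 h. Labeled reporter amplicons, digested with HpaI, are sized and quantified by capillary electrophoresis against DMSO.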
# [4] = ATG_DR4_LXR_CIS: Attagene CIS-FACTORIAL HepG2 Assay for human Liver X Receptor (LXR), DR4 submotif (AID 2282929); conditions: HepG2 Attagene DR4 cis-reporter, mRNA transcription; actives raise or lower the signal
# Outline: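 Transiently transfected HepG2 liver cells; cis-regulated reporters; 24 h dosing. RT-PCR plus CE read-out of reporter mRNA. DMSO baseline, bidirectional curve fitting.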
# [5] = target: Aryl hydrocarbon receptor (Homo sapiens) (UniProt P35869); assay: ATG_Ahr_CIS: Attagene CIS-FACTORIAL HepG2 Assay for human Aryl Hydrocarbon Receptor (Ahr) (AID 2282930); conditions: HepG2 AhR cis-factorial reporter transcription; actives raise or lower the signal
# Sequence of Aryl hydrocarbon receptor (Homo sapiens) (P35869 whole entry, looked up): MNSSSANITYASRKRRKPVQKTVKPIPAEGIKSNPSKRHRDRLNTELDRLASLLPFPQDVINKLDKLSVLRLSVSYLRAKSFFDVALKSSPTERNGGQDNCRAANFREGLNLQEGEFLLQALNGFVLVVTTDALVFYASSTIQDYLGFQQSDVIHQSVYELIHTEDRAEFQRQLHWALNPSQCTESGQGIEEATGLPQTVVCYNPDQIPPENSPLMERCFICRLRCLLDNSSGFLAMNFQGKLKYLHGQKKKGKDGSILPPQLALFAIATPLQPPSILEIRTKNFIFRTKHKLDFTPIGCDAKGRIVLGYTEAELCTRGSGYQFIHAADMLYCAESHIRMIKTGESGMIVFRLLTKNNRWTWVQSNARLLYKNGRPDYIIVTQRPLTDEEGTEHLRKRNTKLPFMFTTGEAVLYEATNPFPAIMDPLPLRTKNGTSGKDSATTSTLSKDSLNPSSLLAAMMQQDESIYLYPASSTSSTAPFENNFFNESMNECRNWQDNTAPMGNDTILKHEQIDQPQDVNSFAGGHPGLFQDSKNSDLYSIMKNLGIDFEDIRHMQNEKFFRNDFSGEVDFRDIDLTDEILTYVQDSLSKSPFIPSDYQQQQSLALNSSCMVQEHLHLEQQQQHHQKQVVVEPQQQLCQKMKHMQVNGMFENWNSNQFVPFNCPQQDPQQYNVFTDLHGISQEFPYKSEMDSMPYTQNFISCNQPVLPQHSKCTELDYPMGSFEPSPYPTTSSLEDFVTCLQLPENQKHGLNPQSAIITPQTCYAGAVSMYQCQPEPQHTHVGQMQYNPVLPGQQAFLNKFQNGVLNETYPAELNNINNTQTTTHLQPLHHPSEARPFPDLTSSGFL
# Outline: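 HepG2 cells transiently transfected with cis-element-driven multiplexed reporter units; endogenous AhR activity read as reporter mRNA 24 h after dosing, via RT-PCR, 6-FAM labelling, HpaI digestion and capillary electrophoresis. Bidirectional fit relative to DMSO.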
# [6] = ATG_AP_1_CIS: Attagene CIS-FACTORIAL HepG2 Assay for human Activator Protein 1 (AP-1) (AID 2282931); conditions: HepG2 Attagene cis-factorial AP-1 reporter mRNA; actives raise or lower the signal
# Outline: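 We transfected HepG2 cells transiently with a set of cis-regulated reporter transcription units, dosed them for 24 h, and quantified reporter mRNA via RT-PCR and capillary electrophoresis, scoring gain or loss of signal relative to DMSO.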
# [7] = ATG_AP_2_CIS: Attagene CIS-FACTORIAL HepG2 Assay for human Activator Protein 2 (AP-2) (AID 2282932); conditions: HepG2 AP-2 cis-reporter, Attagene transcription factor profiling; actives raise or lower the signal
# Outline: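 Multiplexed mRNA reporter assay in HepG2: cis-regulated units report endogenous factor activity after 24 h treatment. Fluorescence from capillary electrophoresis of RT-PCR products gives the signal, with DMSO as baseline.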
# [8] = ATG_BRE_CIS: Attagene CIS-FACTORIAL HepG2 Assay for human Bone Morphogenetic Protein (BMP) Response Element (BRE) (AID 2282933); conditions: HepG2 BMP response element reporter, Attagene transcription factor profiling; actives raise or lower the signal
# Outline: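 Read-out: reporter mRNA induction quantified by RT-PCR and capillary electrophoresis after 24 h chemical exposure of transfected HepG2 cells. Endogenous factor activity on the BMP response element; gain or loss fitted against DMSO baseline.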
# [9] = target: Retinoic acid receptor alpha (Homo sapiens) (UniProt P10276); assay: ATG_DR5_RAR_CIS: Attagene CIS-FACTORIAL HepG2 Assay for human Retinoic Acid Receptor Alpha (RARE), DR5 submotif (AID 2282934); conditions: HepG2 Attagene cis-factorial RARE DR5 reporter, mRNA; actives raise or lower the signal;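 for AC50: reporter responds to endogenous RAR alpha beta and gamma in HepG2 not RARA alone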
# Sequence of Retinoic acid receptor alpha (Homo sapiens) (P10276 whole entry, looked up): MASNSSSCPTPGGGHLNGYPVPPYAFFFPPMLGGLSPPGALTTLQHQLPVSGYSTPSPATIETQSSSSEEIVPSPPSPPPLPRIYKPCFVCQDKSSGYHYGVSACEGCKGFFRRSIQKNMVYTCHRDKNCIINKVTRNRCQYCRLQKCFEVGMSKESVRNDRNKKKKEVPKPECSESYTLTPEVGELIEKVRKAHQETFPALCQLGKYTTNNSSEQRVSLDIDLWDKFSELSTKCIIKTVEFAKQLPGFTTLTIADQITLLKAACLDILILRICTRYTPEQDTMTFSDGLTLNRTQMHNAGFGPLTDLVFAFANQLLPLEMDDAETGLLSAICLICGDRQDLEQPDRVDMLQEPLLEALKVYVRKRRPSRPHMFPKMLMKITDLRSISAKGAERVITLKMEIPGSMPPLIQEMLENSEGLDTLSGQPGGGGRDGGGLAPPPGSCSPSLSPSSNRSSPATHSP
# Outline: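 HepG2 cells transiently transfected with multiplexed reporter units; DR5 cis-element drives reporter through endogenous transcription factors. After 24 h dosing, reporter mRNA quantified by RT-PCR, fluorescent labeling, HpaI digestion and capillary electrophoresis; bidirectional fitting versus DMSO.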
# [10] = target: Transcription factor E2F1 (Homo sapiens) (UniProt Q01094); assay: ATG_E2F_CIS: Attagene CIS-FACTORIAL HepG2 Assay for human E2F Transcription Factor 1 (AID 2282935); conditions: HepG2 Attagene cis-reporter, E2F reporter RNA transcripts; actives raise or lower the signal
# Sequence of Transcription factor E2F1 (Homo sapiens) (Q01094 whole entry, looked up): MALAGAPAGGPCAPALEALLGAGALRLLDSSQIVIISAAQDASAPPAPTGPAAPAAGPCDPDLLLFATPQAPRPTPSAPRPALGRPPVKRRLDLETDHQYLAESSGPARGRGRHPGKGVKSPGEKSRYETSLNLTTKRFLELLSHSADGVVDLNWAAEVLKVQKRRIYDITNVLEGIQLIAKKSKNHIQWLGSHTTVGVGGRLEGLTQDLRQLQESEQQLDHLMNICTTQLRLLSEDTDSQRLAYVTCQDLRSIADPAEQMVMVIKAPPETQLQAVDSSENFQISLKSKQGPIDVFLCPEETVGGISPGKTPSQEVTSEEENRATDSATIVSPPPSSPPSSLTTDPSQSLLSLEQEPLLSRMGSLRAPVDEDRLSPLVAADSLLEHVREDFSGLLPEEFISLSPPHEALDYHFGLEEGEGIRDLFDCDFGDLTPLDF
# Outline: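 Measures reporter transcript levels via RT-PCR with capillary electrophoresis detection in HepG2 cells harboring cis-regulated reporter units; 24 h post-dose; bidirectional curve fitting with DMSO as baseline.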
# [11] = ATG_E_Box_CIS: Attagene CIS-FACTORIAL HepG2 Assay for human Enhancer Box (E-box) (AID 2282936); conditions: HepG2 E-box cis-reporter transcription, actives raise or lower the signal
# Outline: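 First, HepG2 cells receive multiple cis-regulated reporter constructs by transient transfection. Next, chemicals are applied for 24 h. Finally, reporter mRNA is quantified via RT-PCR and capillary electrophoresis, with DMSO as baseline.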
# [12] = ATG_M_61_CIS: Attagene CIS-FACTORIAL HepG2 Assay for M61 Transcription Factor (Internal Marker) (AID 2282937); conditions: HepG2 Attagene CIS-FACTORIAL M61 internal marker reporter; actives raise or lower the signal
# Outline: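 Multiplexed reporter mRNA assay, HepG2 human hepatoma cells, 24 h treatment. Signal: FAM-labelled, HpaI-digested RT-PCR fragments by CE. Fit: bidirectional, baseline DMSO.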
# [13] = ATG_EGR_CIS: Attagene CIS-FACTORIAL HepG2 Assay for human Early Growth Response 1 (EGR1) (AID 2282938); conditions: HepG2 Attagene CIS-FACTORIAL EGR reporter mRNA; actives raise or lower the signal
# Outline: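 Multiplexed cis-reporter system in human hepatoma HepG2 cells, transiently transfected. Cells are dosed for 24 h; reporter transcripts are amplified, fluorescently tagged and sized by capillary electrophoresis, with DMSO as negative control.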
# [14] = ATG_M_19_CIS: Attagene CIS-FACTORIAL HepG2 Assay for M19 Transcription Factor (Internal Marker) (AID 2282939); conditions: HepG2 Attagene CIS-FACTORIAL M19 internal marker reporter; actives raise or lower the signal
# Outline: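 Readout: fluorescent reporter-transcript fragments by capillary electrophoresis after RT-PCR. Human HepG2 liver cells carried transfected MRTU constructs reporting endogenous transcription-factor activity; exposure 24 h. Gain or loss of signal fitted relative to DMSO.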
# [15] = ATG_ERE_CIS: Attagene CIS-FACTORIAL HepG2 Assay for Estrogen Response Element (ERE) (AID 2282940); conditions: HepG2 ERE cis-reporter, Attagene RNA transcript; actives raise or lower the signal
# Outline: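 Readout: reporter mRNA induction by RT-PCR, FAM-labelled primer extension, HpaI digestion and capillary electrophoresis, 24 h after dosing transfected HepG2 cells. Endogenous transcription factors act on cis-element-regulated reporters. Gain or loss fitted against DMSO.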
# [16] = ATG_Ets_CIS: Attagene CIS-FACTORIAL HepG2 Assay for human Erythroblast Transformation Specific (ETS) (AID 2282941); conditions: HepG2 ETS cis-reporter transcription, actives raise or lower the signal
# Outline: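 Human HepG2 hepatoma cells were transiently transfected with promoter-driven reporter constructs and treated for 24 hours. Reporter transcripts were quantified by RT-PCR with fluorescent primer extension; bidirectional curve fitting used DMSO as reference.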
# [17] = target: Hepatocyte nuclear factor 3-beta (Homo sapiens) (UniProt Q9Y261); assay: ATG_FoxA2_CIS: Attagene CIS-FACTORIAL HepG2 Assay for human Forkhead box A2 (FOXA2) (AID 2282942); conditions: HepG2 cis-reporter transcription factor activity, 24 h; actives raise or lower the signal
# Sequence of Hepatocyte nuclear factor 3-beta (Homo sapiens) (Q9Y261 whole entry, looked up): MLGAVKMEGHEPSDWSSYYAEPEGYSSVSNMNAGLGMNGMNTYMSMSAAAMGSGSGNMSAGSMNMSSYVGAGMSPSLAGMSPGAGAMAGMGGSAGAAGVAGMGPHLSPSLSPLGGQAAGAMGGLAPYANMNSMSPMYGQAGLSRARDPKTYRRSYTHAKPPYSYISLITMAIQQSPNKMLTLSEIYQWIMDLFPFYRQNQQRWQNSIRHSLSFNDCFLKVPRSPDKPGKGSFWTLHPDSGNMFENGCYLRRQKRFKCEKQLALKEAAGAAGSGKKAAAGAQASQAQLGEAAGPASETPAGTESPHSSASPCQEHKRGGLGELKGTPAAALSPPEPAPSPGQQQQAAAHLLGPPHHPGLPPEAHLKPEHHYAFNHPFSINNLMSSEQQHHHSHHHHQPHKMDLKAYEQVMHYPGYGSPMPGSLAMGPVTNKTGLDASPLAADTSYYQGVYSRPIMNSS
# Outline: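 Multiplexed cis-element reporter assay in transiently transfected HepG2. Twenty-four hours post-dosing, RNA was reverse-transcribed, amplified, FAM-labelled, HpaI-digested and separated by CE. Activity gain or loss relative to DMSO.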
# [18] = ATG_FoxO_CIS: Attagene CIS-FACTORIAL HepG2 Assay for human Forkhead box O (FoxO) (AID 2282943); conditions: HepG2 Attagene cis-reporter, FoxO element, mRNA; actives raise or lower the signal
# Outline: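 HepG2 cells transiently transfected with cis-element-driven reporter units report endogenous FoxO activity. After 24 h chemical exposure, reporter mRNA quantified by RT-PCR, fluorescent labeling, HpaI digestion and capillary electrophoresis; bidirectional fit versus DMSO.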
# [19] = ATG_GATA_CIS: Attagene CIS-FACTORIAL HepG2 Assay for human GATA Binding Protein (AID 2282944); conditions: HepG2 GATA cis-element reporter, Attagene multiplex mRNA; actives raise or lower the signal
# Outline: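 Read-out: fluorescent reporter mRNA fragments resolved by capillary electrophoresis after RT-PCR. Human liver HepG2 cells carried transiently transfected cis-regulated reporter constructs; chemicals incubated 24 h; gain or loss of signal fitted relative to DMSO.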
# [20] = ATG_GLI_CIS: Attagene CIS-FACTORIAL HepG2 Assay for human Zinc Finger Protein GLI1 (AID 2282945); conditions: HepG2, Attagene cis-factorial reporter mRNA, GLI element; actives raise or lower the signal
# Outline: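 Transiently transfected HepG2 cells report endogenous transcription factor activity via cis-element-driven reporter units. After 24 h compound exposure, reporter mRNA was measured by RT-PCR with capillary electrophoresis; bidirectional fitting against DMSO baseline.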
smiles,measurement,setting,value
CC(=O)[O][Hg][c]1ccccc1,AC50,[1],2.79 µM (active)
same,AC50,[2],1.64 µM (active)
same,outcome,[3],inactive
same,outcome,[4],inactive
same,outcome,[5],inactive
same,outcome,[6],inactive
same,outcome,[7],inactive
same,outcome,[8],inactive
same,AC50,[9],1.24 µM (active)
same,outcome,[10],inactive
same,outcome,[11],inactive
same,outcome,[12],inactive
same,AC50,[13],4.73 µM (active)
same,outcome,[14],inactive
same,outcome,[15],inactive
same,outcome,[16],inactive
same,outcome,[17],inactive
same,outcome,[18],inactive
same,outcome,[19],inactive
NC(=S)Nc1ccccc1,outcome,[1],inactive
same,outcome,[2],inactive
same,outcome,[3],inactive
same,outcome,[4],inactive
same,outcome,[5],inactive
same,outcome,[6],inactive
same,outcome,[7],inactive
same,outcome,[8],inactive
same,outcome,[9],inactive
same,outcome,[10],inactive
same,outcome,[11],inactive
same,outcome,[12],inactive
same,outcome,[13],inactive
same,AC50,[15],39.2 µM (active)
same,outcome,[16],inactive
same,outcome,[17],inactive
same,outcome,[18],inactive
same,outcome,[19],inactive
same,outcome,[20],inactive
ClC(Cl)=C(Cl)C(Cl)=C(Cl)Cl,AC50,[1],180 µM (active)
same,outcome,[2],inactive
same,outcome,[3],inactive
same,AC50,[4],100 µM (active)
same,AC50,[5],71.4 µM (active)
same,outcome,[6],inactive
same,AC50,[7],165 µM (active)
same,outcome,[8],inactive
same,outcome,[9],inactive
same,outcome,[10],inactive
same,outcome,[11],inactive
same,outcome,[12],inactive
same,AC50,[13],131 µM (active)
same,outcome,[14],inactive
same,outcome,[15],inactive
same,outcome,[16],inactive
same,outcome,[17],inactive
same,AC50,[18],180 µM (active)
same,outcome,[19],inactive
same,AC50,[20],158 µM (active)
N#CCCO,outcome,[1],inactive
same,outcome,[2],inactive
same,outcome,[3],inactive
same,outcome,[4],inactive
same,outcome,[5],inactive
same,outcome,[6],inactive
same,outcome,[7],inactive
same,outcome,[8],inactive
same,outcome,[9],inactive
same,outcome,[10],inactive
same,outcome,[11],inactive
same,outcome,[12],inactive
same,outcome,[13],inactive
same,outcome,[14],inactive
same,outcome,[16],inactive
same,outcome,[17],inactive
same,outcome,[18],inactive
same,outcome,[19],inactive
CCOP(OCC)OCC,outcome,[1],inactive
same,outcome,[2],inactive
same,outcome,[3],inactive
same,outcome,[4],inactive
same,outcome,[5],inactive
same,outcome,[6],inactive
same,outcome,[7],inactive
same,outcome,[8],inactive
same,outcome,[9],inactive
same,outcome,[10],inactive
same,outcome,[11],inactive
same,outcome,[12],inactive
same,outcome,[13],inactive
same,outcome,[14],inactive
same,outcome,[16],inactive
same,outcome,[17],inactive
same,outcome,[18],inactive
same,outcome,[19],inactive
same,outcome,[20],inactive
COP(=O)(OC)O/C(=C\Cl)c1cc(Cl)c(Cl)cc1Cl,outcome,[1],inactive
same,outcome,[2],inactive
same,outcome,[3],inactive
same,AC50,[4],58.2 µM (active)
same,outcome,[5],inactive
same,AC50,[6],62.4 µM (active)
same,AC50,[7],26.9 µM (active)
same,AC50,[8],70.3 µM (active)
same,outcome,[9],inactive
same,outcome,[10],inactive
same,outcome,[11],inactive
same,outcome,[12],inactive
same,AC50,[13],37 µM (active)
same,outcome,[14],inactive
same,AC50,[15],4.11 µM (active)
same,outcome,[16],inactive
same,outcome,[17],inactive
same,outcome,[18],inactive
same,outcome,[19],inactive
same,AC50,[20],130 µM (active)
